Results reported in the supplement of paper PMC10849652.
The full data set covers some 7,900 targets. This sample favours those with a hit. About 0.6% of all pairs of compound and target were hits. A number with no mark means an inactive call.

Experiments:
Experiment in all cases: log2 fold change, soluble protein after heating vs DMSO (PISA); higher = thermal stabilisation; K562 cells, 10 uM, 30 min; active = over 0.2 and 3.5 SD of the protein, either way, in both replicates (recomputed)
[1] = compound: CC1=C(C=C(C=C1)NC(=O)C2=CC(=CC=C2)C(C)(C)C#N)NC3=CC4=C(C=C3)N=CN(C4=O)C
Summary of the method: (§1)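 K562 cells at 2×10^6 cells/mL were treated for 30 min with 10 μM compound, and aliquots were heated for 3 min over 48°C-58°C before pooling. Extraction used PBS with 0.5% NP-40 at 4°C, and soluble protein was the supernatant after 21,000xg for 90 min, measured by TMTpro 16plex LC-MS/MS with channel sums equalised. Thermal stability values, relative to control samples and from duplicates, are log2 fold changes.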

[2] = compound: CC1=C(C=C(C=C1)NC(=O)C2=CC(=CC=C2)N(C)C)NC(=O)C3=CC=C(C=C3)O
Summary of the method: as §1

[3] = compound: CC1=CC=C(C=C1)SC2=C3C=C(SC3=CN=C2)C(=O)N
Summary of the method: as §1

[4] = compound: CC1=NC(=CC=C1)C2=C(N=C(N2)C(C)(C)C)C3=CC4=NC=CN=C4C=C3
Summary of the method: as §1

[5] = compound: CCCCN(Cc1ccc(C(=O)NO)cc1)C(=O)Nc1ccccc1 [Nexturastat A]
Summary of the method: as §1

[6] = compound: CCCS(=O)(=O)Nc1ccc(F)c(C(=O)c2c[nH]c3ncc(-c4ccc(Cl)cc4)cc23)c1F [vemurafenib]
Summary of the method: as §1

[7] = compound: CCCS(=O)(=O)Nc1ccc(F)c(C(=O)c2c[nH]c3ncc(Cl)cc23)c1F
Summary of the method: as §1

[8] = compound: CCCc1cc(C)[nH]c(=O)c1CNC(=O)c1cc(-c2ccnc(N3CCN(C)CC3)c2)cc2c1cnn2C(C)C
Summary of the method: as §1

[9] = compound: CCN(CC)Cc1ccc2cc(COC(=O)Nc3ccc(C(=O)NO)cc3)ccc2c1 [givinostat]
Summary of the method: as §1

[10] = compound: CCN(CCCOc1ccc2c(Nc3cc(CC(=O)Nc4cccc(F)c4)[nH]n3)ncnc2c1)CCOP(=O)(O)O [barasertib]
Summary of the method: as §1

[11] = compound: CC[C@@H]1C(=O)N(C)c2cnc(Nc3ccc(C(=O)NC4CCN(C)CC4)cc3OC)nc2N1C1CCCC1
Summary of the method: as §1

[12] = compound: CC[C@@H]1C(=O)N(C)c2cnc(Nc3ccc(C(=O)N[C@H]4CC[C@H](N5CCN(CC6CC6)CC5)CC4)cc3OC)nc2N1C(C)C [volasertib]
Summary of the method: as §1

[13] = compound: CC[C@H](C)N1C=C(C2=C(C=C(C=C21)C3=CN=C(C=C3)N4CCNCC4)C(=O)NCC5=C(C=C(NC5=O)C)C)C
Summary of the method: as §1

[14] = compound: CC[C@H](C)[C@@H](C(=O)N[C@@H]([C@@H](C)O)C(=O)N[C@@H](CC(C)C)C(=O)[C@]1(CO1)C)NC(=O)[C@H]([C@@H](C)CC)N(C)C(=O)C [epoxomicin]
Summary of the method: as §1

[15] = compound: CCn1c(C(=O)N(C2CC2)C2CC2)cc2c3c(ncn3C)c(Nc3cc(C)n(C)n3)nc21
Summary of the method: as §1

[16] = compound: CCn1cc(-c2ccnc3[nH]c(-c4cccc(CN(C)C)c4)cc23)c(-c2ccc(NC(=O)N(C)C)cc2)n1
Summary of the method: as §1

[17] = compound: CN(C)CC(=O)Nc1ccc2[nH]c(=O)c3ccccc3c2c1
Summary of the method: as §1

[18] = compound: CN(CCOC1=CC=C(C=C1)C[C@H]2C(=O)NC(=O)S2)C3=CC=CC=N3 (racemic) [rosiglitazone]
Summary of the method: as §1

[19] = compound: CN1C2=C(C3=C1C(=O)N(N=C3)CC4=CC(=CC=C4)N)SC(=C2)S(=O)C
Summary of the method: as §1

[20] = compound: CN1CCC(CNc2ccc3ncc(-c4cccc(OC(F)(F)F)c4)n3n2)CC1
Summary of the method: as §1

Chain of UniProt Q9BXJ8 (Q9BXJ8 whole entry, looked up): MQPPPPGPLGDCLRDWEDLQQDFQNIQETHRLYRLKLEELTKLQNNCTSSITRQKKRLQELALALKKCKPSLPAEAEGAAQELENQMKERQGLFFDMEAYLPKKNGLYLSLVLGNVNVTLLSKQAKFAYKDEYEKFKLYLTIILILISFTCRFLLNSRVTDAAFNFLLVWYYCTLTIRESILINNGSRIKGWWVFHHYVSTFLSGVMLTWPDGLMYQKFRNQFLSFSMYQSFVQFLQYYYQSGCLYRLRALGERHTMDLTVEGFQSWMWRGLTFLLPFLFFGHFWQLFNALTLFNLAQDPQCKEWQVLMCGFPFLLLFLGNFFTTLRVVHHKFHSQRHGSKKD
Chain of UniProt Q9Y4E8 (Q9Y4E8 whole entry, looked up): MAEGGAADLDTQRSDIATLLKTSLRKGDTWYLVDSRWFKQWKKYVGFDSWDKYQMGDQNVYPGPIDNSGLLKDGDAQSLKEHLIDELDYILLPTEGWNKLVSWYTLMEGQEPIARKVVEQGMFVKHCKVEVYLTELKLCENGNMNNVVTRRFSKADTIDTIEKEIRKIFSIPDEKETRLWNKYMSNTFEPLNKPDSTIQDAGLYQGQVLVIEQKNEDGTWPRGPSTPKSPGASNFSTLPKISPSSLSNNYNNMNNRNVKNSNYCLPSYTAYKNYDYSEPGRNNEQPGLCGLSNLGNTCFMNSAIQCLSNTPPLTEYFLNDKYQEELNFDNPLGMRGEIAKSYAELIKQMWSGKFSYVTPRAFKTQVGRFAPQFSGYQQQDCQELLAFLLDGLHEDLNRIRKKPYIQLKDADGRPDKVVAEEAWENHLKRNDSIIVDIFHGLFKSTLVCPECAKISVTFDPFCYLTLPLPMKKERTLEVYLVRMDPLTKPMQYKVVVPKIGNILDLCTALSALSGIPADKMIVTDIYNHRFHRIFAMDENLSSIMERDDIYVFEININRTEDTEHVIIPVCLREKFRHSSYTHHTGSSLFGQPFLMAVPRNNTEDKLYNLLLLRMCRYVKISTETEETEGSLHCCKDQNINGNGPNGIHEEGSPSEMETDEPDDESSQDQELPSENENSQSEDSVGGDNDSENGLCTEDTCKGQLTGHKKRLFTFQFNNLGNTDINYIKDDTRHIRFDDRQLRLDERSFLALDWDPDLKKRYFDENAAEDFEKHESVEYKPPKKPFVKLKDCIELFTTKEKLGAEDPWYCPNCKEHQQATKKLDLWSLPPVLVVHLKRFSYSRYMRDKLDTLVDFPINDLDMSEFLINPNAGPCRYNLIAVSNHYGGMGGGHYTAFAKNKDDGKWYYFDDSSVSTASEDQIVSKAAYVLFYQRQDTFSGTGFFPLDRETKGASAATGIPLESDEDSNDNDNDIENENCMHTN
Chain of UniProt Q9BZI7 (Q9BZI7 whole entry, looked up): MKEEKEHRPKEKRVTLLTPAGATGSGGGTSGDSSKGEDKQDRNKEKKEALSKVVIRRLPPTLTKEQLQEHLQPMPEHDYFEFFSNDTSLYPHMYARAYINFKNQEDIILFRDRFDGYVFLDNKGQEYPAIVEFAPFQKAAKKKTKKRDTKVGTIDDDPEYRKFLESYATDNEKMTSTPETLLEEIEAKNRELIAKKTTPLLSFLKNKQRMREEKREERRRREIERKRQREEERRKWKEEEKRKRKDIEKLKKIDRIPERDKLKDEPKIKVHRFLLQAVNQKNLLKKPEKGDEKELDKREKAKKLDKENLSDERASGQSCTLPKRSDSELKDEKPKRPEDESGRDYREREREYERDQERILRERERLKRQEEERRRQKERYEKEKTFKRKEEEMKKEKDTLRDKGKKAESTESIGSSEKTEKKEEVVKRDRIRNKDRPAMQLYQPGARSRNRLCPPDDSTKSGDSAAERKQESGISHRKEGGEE
Chain of UniProt Q7Z392 (Q7Z392 whole entry, looked up): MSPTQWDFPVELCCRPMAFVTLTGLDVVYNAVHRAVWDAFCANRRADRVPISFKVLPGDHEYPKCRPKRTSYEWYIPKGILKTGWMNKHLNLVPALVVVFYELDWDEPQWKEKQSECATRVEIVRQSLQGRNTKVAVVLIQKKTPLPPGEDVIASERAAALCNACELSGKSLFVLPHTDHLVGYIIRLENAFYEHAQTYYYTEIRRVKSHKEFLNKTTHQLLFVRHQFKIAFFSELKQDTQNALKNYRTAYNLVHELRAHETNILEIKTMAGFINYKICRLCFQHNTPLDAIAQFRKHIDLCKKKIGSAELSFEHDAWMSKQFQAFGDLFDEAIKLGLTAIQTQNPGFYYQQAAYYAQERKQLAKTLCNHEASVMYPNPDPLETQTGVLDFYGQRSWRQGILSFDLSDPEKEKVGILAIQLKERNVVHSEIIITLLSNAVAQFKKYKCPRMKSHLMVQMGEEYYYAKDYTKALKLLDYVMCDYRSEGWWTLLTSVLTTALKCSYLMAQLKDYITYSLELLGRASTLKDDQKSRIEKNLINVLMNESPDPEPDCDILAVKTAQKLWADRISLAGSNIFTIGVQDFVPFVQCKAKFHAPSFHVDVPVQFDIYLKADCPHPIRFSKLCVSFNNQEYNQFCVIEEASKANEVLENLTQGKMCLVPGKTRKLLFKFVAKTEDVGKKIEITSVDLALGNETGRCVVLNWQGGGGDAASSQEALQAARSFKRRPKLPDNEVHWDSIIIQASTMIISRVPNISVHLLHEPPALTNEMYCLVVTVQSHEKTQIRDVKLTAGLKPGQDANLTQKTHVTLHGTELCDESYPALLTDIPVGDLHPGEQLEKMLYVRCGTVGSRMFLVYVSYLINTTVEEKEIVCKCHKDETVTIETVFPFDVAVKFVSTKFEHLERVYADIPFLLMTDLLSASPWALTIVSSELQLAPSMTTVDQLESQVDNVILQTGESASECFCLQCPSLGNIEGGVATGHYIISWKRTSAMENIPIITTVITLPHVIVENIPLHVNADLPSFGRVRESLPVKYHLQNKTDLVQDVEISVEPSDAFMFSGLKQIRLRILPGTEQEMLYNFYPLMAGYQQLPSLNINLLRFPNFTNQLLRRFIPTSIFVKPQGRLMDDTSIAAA
Chain of UniProt Q9UID3 (Q9UID3 whole entry, looked up): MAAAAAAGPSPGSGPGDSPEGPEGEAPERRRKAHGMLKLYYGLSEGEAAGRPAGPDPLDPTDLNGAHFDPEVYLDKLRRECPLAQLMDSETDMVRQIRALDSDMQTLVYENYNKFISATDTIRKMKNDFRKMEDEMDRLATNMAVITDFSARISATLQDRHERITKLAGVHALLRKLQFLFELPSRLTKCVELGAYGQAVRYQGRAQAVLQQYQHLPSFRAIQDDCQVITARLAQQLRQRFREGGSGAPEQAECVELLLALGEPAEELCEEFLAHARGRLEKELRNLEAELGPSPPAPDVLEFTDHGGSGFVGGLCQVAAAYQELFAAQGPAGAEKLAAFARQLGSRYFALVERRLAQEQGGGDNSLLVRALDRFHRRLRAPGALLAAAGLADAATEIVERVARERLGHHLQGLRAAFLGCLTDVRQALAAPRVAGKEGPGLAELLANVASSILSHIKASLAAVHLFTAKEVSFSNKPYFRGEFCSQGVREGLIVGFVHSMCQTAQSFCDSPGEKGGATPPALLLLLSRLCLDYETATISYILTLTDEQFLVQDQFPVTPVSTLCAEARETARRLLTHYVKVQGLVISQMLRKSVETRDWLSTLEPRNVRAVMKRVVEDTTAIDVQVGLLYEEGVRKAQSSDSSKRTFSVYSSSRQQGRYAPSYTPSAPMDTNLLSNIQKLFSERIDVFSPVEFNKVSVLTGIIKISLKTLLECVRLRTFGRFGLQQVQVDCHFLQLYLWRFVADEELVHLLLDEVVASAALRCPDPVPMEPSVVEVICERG
Chain of UniProt Q6VEQ5 (Q6VEQ5 whole entry, looked up): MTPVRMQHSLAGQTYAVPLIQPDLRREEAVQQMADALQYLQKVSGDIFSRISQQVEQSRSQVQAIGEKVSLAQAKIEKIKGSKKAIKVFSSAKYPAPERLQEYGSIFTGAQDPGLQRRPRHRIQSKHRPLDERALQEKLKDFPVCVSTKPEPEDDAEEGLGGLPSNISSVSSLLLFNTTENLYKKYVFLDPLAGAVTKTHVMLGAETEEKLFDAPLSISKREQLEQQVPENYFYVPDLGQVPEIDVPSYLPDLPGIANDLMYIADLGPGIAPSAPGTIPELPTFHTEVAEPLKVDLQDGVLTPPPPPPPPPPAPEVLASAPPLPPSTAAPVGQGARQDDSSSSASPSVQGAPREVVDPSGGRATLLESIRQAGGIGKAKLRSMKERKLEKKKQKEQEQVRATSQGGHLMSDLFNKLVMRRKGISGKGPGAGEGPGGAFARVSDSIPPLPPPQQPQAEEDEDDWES
Chain of UniProt O95379 (O95379 whole entry, looked up): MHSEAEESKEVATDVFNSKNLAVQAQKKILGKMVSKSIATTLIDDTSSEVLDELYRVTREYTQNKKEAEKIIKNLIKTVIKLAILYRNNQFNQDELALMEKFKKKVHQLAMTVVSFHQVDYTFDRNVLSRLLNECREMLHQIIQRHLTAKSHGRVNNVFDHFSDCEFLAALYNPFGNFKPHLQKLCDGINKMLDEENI
Chain of UniProt Q7L0Y3 (Q7L0Y3 whole entry, looked up): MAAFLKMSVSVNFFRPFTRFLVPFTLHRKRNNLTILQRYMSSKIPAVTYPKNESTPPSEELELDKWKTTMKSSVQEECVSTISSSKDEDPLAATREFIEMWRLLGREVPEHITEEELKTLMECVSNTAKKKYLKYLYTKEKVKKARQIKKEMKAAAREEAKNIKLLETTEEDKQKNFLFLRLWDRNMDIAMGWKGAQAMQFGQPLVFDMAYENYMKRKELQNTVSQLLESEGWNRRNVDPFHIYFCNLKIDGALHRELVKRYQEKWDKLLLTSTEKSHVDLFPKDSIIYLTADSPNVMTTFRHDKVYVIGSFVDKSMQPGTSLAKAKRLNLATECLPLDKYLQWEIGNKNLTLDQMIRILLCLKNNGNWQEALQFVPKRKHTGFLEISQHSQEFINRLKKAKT
Chain of UniProt Q9UBK9 (Q9UBK9 whole entry, looked up): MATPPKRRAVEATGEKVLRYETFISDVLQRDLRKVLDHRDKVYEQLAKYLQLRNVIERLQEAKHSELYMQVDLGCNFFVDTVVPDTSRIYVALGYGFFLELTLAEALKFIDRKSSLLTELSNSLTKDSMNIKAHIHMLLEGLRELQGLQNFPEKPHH

Target	log2 fold change [1]	log2 fold change [2]	log2 fold change [3]	log2 fold change [4]	log2 fold change [5]	log2 fold change [6]	log2 fold change [7]	log2 fold change [8]	log2 fold change [9]	log2 fold change [10]	log2 fold change [11]	log2 fold change [12]	log2 fold change [13]	log2 fold change [14]	log2 fold change [15]	log2 fold change [16]	log2 fold change [17]	log2 fold change [18]	log2 fold change [19]	log2 fold change [20]
TOE1 (UniProt Q96GM8)	0.099	0.056	-0.012	-0.109	0.078	-0.016	0.048	0.059	-0.055	-0.063	0.067	0.154	-0.023	-0.148	-0.067	0.035	-0.043	-0.03	0.107	0.35 (active)
TRAPPC11 (UniProt Q7Z392)	0.098	0.01	-0.014	-0.053	0.046	0.033	0.025	-0.012	0.037	0.025	-0.045	-0.275 (active)	0.015	0.016	-0.049	-0.032	0.032	-0.027	0.004	-0.127
TRMT10C (UniProt Q7L0Y3)	0.013	-0.051	0.017	0.007	-0.095	0.015	0.042	-0.013	-0.022	0.041	-0.161	-0.416 (active)	0.07	0.046	-0.064	-0.057	0.018	0.021	0.008	0.003
USP15 (UniProt Q9Y4E8)	0.025	-0.044	0.023	0.027	-0.001	0.04	0.053	0.041	0.025	0.06	-0.095	-0.32 (active)	0.066	0.03	-0.032	-0.056	0.031	0.058	-0.006	-0.129
WARS2 (UniProt Q9UGM6)	-0.03	0.032	0.018	0.074	-0.128	0.048	0.136	0.042	-0.026	0.012	-0.07	-0.323 (active)	0.099	0.016	0.043	-0.03	0.043	0.074	-0.055	-0.099
VPS51 (UniProt Q9UID3)	0	-0.031	-0.045	0.017	0.032	0.034	0.021	0.032	0.071	0.059	-0.028	-0.335 (active)	-0.036	-0.015	-0.033	0.003	0.032	0.016	0.094	-0.135
WASH2P (UniProt Q6VEQ5)	-0.001	-0.034	0.019	0	0.139	0.03	-0.01	0.026	-0.007	0.043	-0.071	-0.163	0.024	0	0.002	0.037	0.021	0.033	0.012	-0.067
UPF3B (UniProt Q9BZI7)	-0.047	-0.004	0	-0.053	0.29	-0.108	-0.069	0.139	0.03	-0.058	0.146	0.333	0.059	-0.388	0.084	0.271	-0.1	-0.094	0.28	0.341
TNFAIP8 isoform 4 (UniProt O95379)	-0.019	-0.013	-0.021	0.051	-0.102	0.014	-0.102	-0.052	0.003	0.065	-0.015	-0.414	0.053	0.041	0.07	-0.088	0.022	0.001	-0.084	-0.125
WBP4 (UniProt O75554)	0.105	0.044	0.057	-0.036	-0.047	0.022	0.011	0	-0.043	-0.022	-0.004	-0.045	0.003	0.069	0.025	-0.089	-0.036	-0.038	-0.058	0.218
UXT isoform 2 (UniProt Q9UBK9)	0.008	0.003	0.039	-0.074	0.904 (active)	-0.023	-0.013	0.041	0.211	0.022	0.082	0.128	0.05	-0.038	-0.294	-0.248	0.015	0.022	-0.052	-0.126
TMEM192 (UniProt Q8IY95)	0.013	-0.032	0.026	-0.028	0.004	-0.006	-0.026	-0.014	-0.038	-0.005	-0.139	-0.061	-0.025	-0.04	0.074	0.046	-0.024	0.008	0.025	-0.408 (active)
VPS11 (UniProt Q9H270)	0.016	-0.003	0.002	0.076	0.107	0.016	0.073	0.031	-0.058	0.017	-0.284 (active)	-0.53 (active)	0.14	0.025	-0.097	-0.074	0.059	0.077	0.03	-0.244
TMEM120A (UniProt Q9BXJ8)	0.181	0.007	0.115	-0.004	-0.259	0.06	0.085	-0.007	0.116	-0.006	0.127	-0.053	0.119	0.198	-0.011	-0.128	0.015	0.149	-0.061	0.07
VPS50 (UniProt Q96JG6)	-0.007	-0.076	0.054	0.054	-0.052	0.077	0.066	0.09	0.014	0.059	-0.168	-0.415 (active)	0.08	0.009	-0.037	-0.026	0.009	0.008	0.036	-0.101
TUBA4A (UniProt P68366)	0.005	0.004	0.061	0.04	-0.03	0.005	0.068	-0.004	0.014	-0.002	-0.024	-0.01	0.007	0.055	-0.002	-0.064	-0.013	0.023	-0.168	-0.261 (active)
